Results from PubChem BioAssay (Tox21).
Records with an inconclusive call do not appear. Active and inactive are the calls of the source. Unless noted, calls come from the whole dose curve; as a rule, active = well fitted curve in the direction sought with a large enough effect in the repeat runs; inconclusive = weak or mixed curves; inactive = no such curve, though single readings can be large; an effect the other way counts as inactive or inconclusive.

Columns and labels:
[1] = qHTS assay for small molecules that induce genotoxicity in human embryonic kidney cells expressing luciferase-tagged ATAD5 (AID 651632); note: nearly all actives have a fitted effect of over 15% in size; note: potency is the fitted concentration of half-maximal effect
Outline: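 HEK293T cells carrying a luciferase reporter tagged to ATAD5 were exposed to compound or DMSO vehicle for 16 hr at 37C, 5% CO2. Amplite was added, and after 30 min at room temperature luciferase activity was read as a marker of ATAD5 induction.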

[2] = qHTS assay for small molecules that induce genotoxicity in human embryonic kidney cells expressing luciferase-tagged ATAD5 - cell viability (AID 651634; calls by dose curve; note: nearly all actives have a fitted effect of over 25% in size)
Outline: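 HEK293T cells expressing luciferase-tagged ATAD5 were exposed to compound or DMSO for 15.5 hr at 37C, 5% CO2. Viability was then read as live-cell protease activity by CellTiter-Fluor fluorescence after 30 min at 37C.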

[3] = qHTS assay for small molecule disruptors of the mitochondrial membrane potential - cell viability (AID 720634; calls by dose curve;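 note: human HepG2 liver cancer cells; series mostly up to about 83 µM; nearly all actives have a fitted effect of over 20% in size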)
Outline: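 HepG2 cells seeded overnight at 37 C, then exposed to compound or DMSO for 1 hr at 37 C, 5% CO2. m-MPI dye added, then CellTiter-Glo for 30 min at room temperature; viability read as ATP luminescence.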

[4] = qHTS assay to test for compound auto fluorescence at 590 nm (red) in HepG2 cells (AID 720674)
Outline: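 Intrinsic compound fluorescence in the red window (Ex/Em 540/590 nm) is measured in attached HepG2 cells exposed for 1 hr, DMSO vehicle as baseline, benchmarked to Rose Bengal sodium.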

[5] = qHTS assay to test for compound auto fluorescence at 535 nm (green) in HepG2 cells (AID 720675)
[6] = qHTS assay to test for compound auto fluorescence at 460 nm (blue) in HEK293 cells (AID 720678)
Outline: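 Auto fluorescence in the blue band was quantified as triamterene equivalency. HEK293 cells were seeded at 2,000/well, dosed after a 4-5 hr attachment, and kept overnight at 37C before the 405/460 nm reading.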

[7] = qHTS assay to test for compound auto fluorescence at 590 nm (red) in HEK293 cells (AID 720679)
Outline: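 Autofluorescence equivalency to Rose Bengal sodium, 540/590nm, in HEK293 cells exposed overnight to 23 nL compound per well.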

[8] = qHTS assay to test for compound auto fluorescence at 535 nm (green) in HEK293 cells (AID 720680)
[9] = qHTS assay to test for compound auto fluorescence at 460 nm (blue) in HEK293 cell free culture (AID 720681)
Outline: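 Test compounds were pinned into cell-free culture medium (DMEM with 10% FBS) and fluorescence was read directly at Ex/Em 405/460 nm. Signals were expressed as fluorescence equivalents of triamterene, with DMSO vehicle as control.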

[10] = qHTS assay to test for compound auto fluorescence at 535 nm (green) in HEK293 cell free culture (AID 720682)
Outline: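 Read-out: 485/535 nm fluorescence intensity, calibrated against fluorescein. Medium only (DMEM + 10% FBS, no cells); test compound or DMSO vehicle added by pintool before plate reading.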

[11] = qHTS assay to test for compound auto fluorescence at 590 nm (red) in HEK293 cell free culture (AID 720683)
Outline: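 Tox21 10K library compounds were pinned into cell-free DMEM with 10% FBS and fluorescence was read at excitation 540 nm. Activity is expressed as Rose Bengal sodium equivalency.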

[12] = qHTS assay to test for compound auto fluorescence at 590 nm (red) in HepG2 cell free culture (AID 720684)
Outline: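 Red fluorescence (540 nm excitation, 590 nm emission) was measured after compound transfer into cell-free MEM supplemented with 10% FBS. Values are equivalencies against Rose Bengal sodium.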

[13] = qHTS assay to test for compound auto fluorescence at 460 nm (blue) in HepG2 cell free culture (AID 720685)
Outline: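 Compound (23 nL) or DMSO pinned into cell-free MEM with 10% FBS; blue fluorescence read at 405/460 nm excitation/emission, expressed as auto-fluorescence equivalency to triamterene.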

[14] = qHTS assay to test for compound auto fluorescence at 535 nm (green) in HepG2 cell free culture (AID 720686)
[15] = qHTS assay to test for compound auto fluorescence at 460 nm (blue) in HepG2 cells (AID 720687)
Outline: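 Cells (2,000/well in MEM with 10% FBS) attached overnight at 37 C, then were exposed to compound or DMSO for 1 hr at 37 C, 5% CO2. Fluorescence read at Ex/Em 405/460 nm, expressed as triamterene-equivalent signal.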

[16] = target: Glucocorticoid receptor (Homo sapiens) (UniProt P04150); assay: qHTS assay to identify small molecule agonists of the glucocorticoid receptor (GR) signaling pathway (AID 720691; active = well fitted activation curve with a large enough effect in the signal ratio in the repeat runs, not every such curve was filed as active; the % refers to the signal ratio)
Sequence of Glucocorticoid receptor (Homo sapiens) (P04150 whole entry, looked up): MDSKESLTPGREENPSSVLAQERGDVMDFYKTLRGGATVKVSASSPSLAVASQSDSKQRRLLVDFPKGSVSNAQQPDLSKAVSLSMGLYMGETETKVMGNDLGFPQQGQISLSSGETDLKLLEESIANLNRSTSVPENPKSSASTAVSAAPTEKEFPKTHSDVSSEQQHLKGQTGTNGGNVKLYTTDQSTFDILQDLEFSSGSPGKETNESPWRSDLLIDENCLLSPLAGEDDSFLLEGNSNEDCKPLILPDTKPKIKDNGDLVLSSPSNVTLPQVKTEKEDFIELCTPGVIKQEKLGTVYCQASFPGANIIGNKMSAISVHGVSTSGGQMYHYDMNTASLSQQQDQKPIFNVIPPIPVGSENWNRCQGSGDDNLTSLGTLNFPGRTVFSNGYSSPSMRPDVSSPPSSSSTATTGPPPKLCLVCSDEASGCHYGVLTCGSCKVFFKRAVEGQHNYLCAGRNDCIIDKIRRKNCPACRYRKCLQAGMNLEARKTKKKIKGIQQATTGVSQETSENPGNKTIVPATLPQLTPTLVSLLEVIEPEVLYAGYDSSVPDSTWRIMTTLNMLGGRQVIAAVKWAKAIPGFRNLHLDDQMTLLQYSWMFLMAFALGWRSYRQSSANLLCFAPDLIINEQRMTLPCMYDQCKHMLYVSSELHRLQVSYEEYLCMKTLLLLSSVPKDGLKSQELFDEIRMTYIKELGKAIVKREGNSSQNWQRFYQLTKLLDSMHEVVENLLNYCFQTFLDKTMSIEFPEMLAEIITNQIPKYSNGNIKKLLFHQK
Outline: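 GR-bla HeLa cells (beta-lactamase reporter under glucocorticoid response element) were plated 4 h at 37 C/5% CO2, given compounds in DMSO, and incubated 18 h at 37 C. LiveBLAzer B/G FRET substrate was added for 2 h at room temperature, then fluorescence intensity read.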

[17] = qHTS assay for small molecule agonists of the p53 signaling pathway - cell viability (AID 651633; calls by dose curve;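 note: p53RE-bla HCT reporter cells with a stable beta-lactamase p53 reporter; series mostly up to about 83 µM; nearly all actives have a fitted effect of over 30% in size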)
Outline: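 p53RE-bla cells, seeded at 4,000 per well and rested 5 h at 37 C/5% CO2, received compounds in DMSO for 16 h at 37 C. CellTiter-Glo was then added, and luminescence was read after 30 min at room temperature to gauge cytotoxicity.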

[18] = qHTS assay for small molecule disruptors of the mitochondrial membrane potential (AID 720635)
Outline: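 HepG2 cells (2,000/well) attached overnight at 37C, then took compound for 1 hr at 37C, 5% CO2. Mito-MPS dye was added for 30 min; fluorescence was read at 490/535 nm (monomers) and 540/590 nm (aggregates).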

[19] = target: Glucocorticoid receptor (Homo sapiens) (UniProt P04150); assay: qHTS assay to identify small molecule antagonists of the glucocorticoid receptor (GR) signaling pathway (AID 720692; active = well fitted inhibition curve with a large enough effect in the signal ratio in the repeat runs, not every such curve was filed as active; the % refers to the signal ratio)
Outline: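 GR-bla HeLa cells (beta-lactamase reporter under glucocorticoid response element) were pre-plated 4 h at 37 C, treated with compounds plus 5 nM dexamethasone (final) for 18 h, then read by LiveBLAzer B/G FRET fluorescence after 2 h.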

Measured: Potency

CCC[Si](OC)(OC)OC
not listed: [17] | [18] | [19]
inactive: all other assays above

OCCc1ccncc1
not listed: [2] | [8] | [12] | [18] | [19]
inactive: all other assays above

CC(C)(C)c1ccc(CCC=O)cc1
not listed: [12] | [17]
inactive: all other assays above

CC1=C(C)C(=O)C(CCCCC#CCCCC#CCO)=C(C)C1=O
not listed: [2] | [18]
inactive: all other assays above

CCC(C)C1N=C(C)C(C)S1 (centres undefined)
not listed: [2] | [12] | [19]
inactive: all other assays above

SCCOCCOCCS
not listed: [17] | [18]
inactive: all other assays above

Nc1ccc(C(=O)Oc2ccccc2)c(O)c1
active: [1] 9.44 µM
not listed: [3] | [4] | [8] | [10] | [18] | [19]
inactive: all other assays above

c1ccc(CN(Cc2ccccc2)Cc2ccccc2)cc1
not listed: [3] | [17] | [18] | [19]
inactive: all other assays above

Nc1ccccc1Nc1ccccc1
not listed: [2] | [16] | [17] | [18] | [19]
inactive: all other assays above
